OPRM1-OPRD1 inv – inverse agonists of human mu-delta opioid receptor heterodimerization; hit rate 0.21% among 340,000; P35372+P41143; cell-based MOR-DOR heterodimer luminescence, inverse agonism; inhibition, % at 9.3 µM; AID 504357; in the data active means inhibition above about 22%, passing the limit was not always enough;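 further: 0% = cells with DMSO and 100% = wells without cells with DMSO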
HTR5A inv ctr – counter-screen for OPRM1-OPRD1 inverse agonists: human HTR5A inverse agonism; P47898; HTR5A cell line, luminescence; inhibition, % at 9.3 µM; hit rate 0.083% among 340,000; in the data active means inhibition mostly above about 23%, no sharp cut-off; inactive means mostly below about 18%;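 further: 0% = cells with DMSO and 100% = no-cell wells with DMSO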
Target sequence (P47898 whole entry, looked up): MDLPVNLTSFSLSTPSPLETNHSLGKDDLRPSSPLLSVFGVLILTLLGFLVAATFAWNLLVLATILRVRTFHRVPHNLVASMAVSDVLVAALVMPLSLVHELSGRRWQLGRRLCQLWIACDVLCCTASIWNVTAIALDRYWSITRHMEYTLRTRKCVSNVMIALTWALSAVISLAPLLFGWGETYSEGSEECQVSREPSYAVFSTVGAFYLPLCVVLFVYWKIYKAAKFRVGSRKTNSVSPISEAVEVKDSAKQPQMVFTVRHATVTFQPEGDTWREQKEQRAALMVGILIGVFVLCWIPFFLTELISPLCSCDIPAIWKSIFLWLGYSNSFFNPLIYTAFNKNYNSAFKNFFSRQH
OPRM1-OPRD1 ag – agonists of human mu-delta opioid receptor heterodimerization; P35372+P41143; cells, OPRM1-OPRD1 heterodimerization, luminescence; activation, % at 9.3 µM; hit rate 0.3% among 340,000; AID 504326;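 further: 0% = vehicle-treated cells and 100% = reference agonist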
HTR5A ag ctr – activates human HTR5A in OPRM1-OPRD1 agonist counter-screen | activation, % at 9.3 µM | hit rate 0.61% among 340,000 | HTR5A agonist assay, luminescence, cell-based | AID 504692 | P47898; in the data active means activation mostly above about 9.5%, no sharp cut-off; inactive means mostly below about 7.6%;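 further: 0% = cells with vehicle only and 100% = reference agonist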
MOR-DOR ag conf – confirmation of human OPRM1-OPRD1 heterodimerization agonists. shares compounds with OPRM1-OPRD1 ag. cells, MOR-DOR heterodimerization, luminescence complementation. activation, % at 9.3 µM. hit rate 45% among 830. AID 504904;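 further: 0% = vehicle-treated cells and 100% = reference agonist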
HTR5A ag counter – activates human HTR5A in OPRM1-OPRD1 agonist counter-screen | shares compounds with OPRM1-OPRD1 ag | HTR5A agonist counterscreen, cell luminescence | activation, % at 9.3 µM | hit rate 8% among 830 | AID 504905; in the data active means activation above about 17%;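 further: 0% = vehicle-treated cells and 100% = reference agonist response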
Starred values were filed as active, the others as inactive; i = inactive; . = no result given; + = active, no number. Only some compounds are listed: those with a hit (about 1.1% of all), similar ones and a draw of the others. Unless noted, no stated cut-off is given here; in the data, active means activation above about 18%; inactive means the rest.

SMILES | OPRM1-OPRD1 inv | HTR5A inv ctr | OPRM1-OPRD1 ag | HTR5A ag ctr | MOR-DOR ag conf | HTR5A ag counter
CN(C)CCCN(C(=O)c1ccc(S(=O)(=O)N2CCc3ccccc32)cc1)c1nc2ccc(F)cc2s1 | i | -42.5 | 179.4* | 4.9 | -3.1 | -7.2
O=C(CCN1C(=O)C2C3CCC(C3)C2C1=O)OCC(=O)c1ccc(Br)cc1 (stereo not given) | 15.7 | -7.6 | -2.8 | 2.1 | . | .
CCOC(=O)C1CCN(C(=O)/C=C/c2ccccc2)CC1 | 14.6 | 2.8 | -2.9 | 5.3 | . | .
CCOC(=O)C1(CCOc2ccccc2)CCN(Cc2ccc(OC)c(O)c2)CC1 | -367.9 | 2.5 | 77.2* | -0.7 | 75.0* | 2.6
COc1ccc(CCN2CC(C(=O)OCC(=O)N(C)CC(=O)Nc3ccccc3Cl)CC2=O)cc1OC (stereo not given) | -8.5 | 10.3 | 2.0 | -4.2 | . | .
COc1ccc(NS(=O)(=O)c2ccc(O)c(NC(=O)c3cc4c(C)nn(-c5ccc(F)cc5)c4s3)c2)cc1 | -122.7 | 1.1 | 20.4* | -0.4 | 51.0* | 1.3
Cc1ccc2nc(N(CCCN(C)C)C(=O)c3ccc(S(=O)(=O)N4CCc5ccccc5C4)cc3)sc2c1 | i | -18.7 | 129.7* | 5.1 | 43.7* | 3.6
O=C(Nc1ccc(Oc2cccc(C(F)(F)F)c2)nc1)c1ccco1 | -7.0 | -31.1 | 1.3 | 5.0 | . | .
CCCN1C(=O)c2ccccc2NC1c1ccc(OC)c(CSc2ccccn2)c1 (stereo not given) | -117.7 | 15.2 | 22.2* | 4.7 | 16.5 | 0.5
Cc1cc(/C=C2\SC(=Nc3ccccc3)NC2=O)c(C)n1-c1ccc(S(N)(=O)=O)cc1 | i | -17.7 | 120.4* | 6.2 | 139.7* | -2.3
COc1ccc(OCC(O)CNC(C)c2ccccc2)cc1 (stereo not given) | 1.1 | -9.8 | -0.2 | 2.6 | . | .
Cc1cccc(NC(=S)N(CCN(C)C)C(C)c2cccnc2)c1 (stereo not given) | 3.1 | 24.2 | -0.6 | -3.3 | . | .
C(=N\Nc1nc(Nc2ccccc2)nc(Nc2ccccc2)n1)/c1ccncc1 | -113.4 | 3.9 | 19.8* | -1.4 | -2.5 | -2.0
CC1CCN(S(=O)(=O)c2ccc3c(c2)C(=NO)c2cc(S(=O)(=O)N4CCC(C)CC4)ccc2-3)CC1 | -177.9 | -4.5 | 29.9* | 8.0 | -0.2 | -2.8
Clc1ccc2c(N/N=C/c3ccccc3Br)ccnc2c1 | -278.5 | -12.9 | 51.8* | 8.1 | 53.3* | 3.0
O=C(N/N=C/c1ccc(Br)cc1)c1ccc(NC(=O)c2ccccc2)cc1 | 7.8 | -25.5 | -1.6 | 2.2 | . | .
Cc1cc(NC(=O)CN2CCc3ccccc3C2)nc2c1c(=O)oc1ccccc12 | i | 8.0 | 517.6* | -3.1 | -4.0 | 5.0
O=C(Nc1sc2c(c1C(=O)NCCO)CCCC2)c1ccco1 | 6.1 | -16.7 | -1.1 | 6.2 | . | .
CCn1c(-c2ccccc2)c(C(=O)CCl)c2ccccc21 | -331.1 | 33.0 | 66.5* | 14.3 | -1.7 | 5.7
COc1ccc(/C=N/Nc2cc(C)nc3ccc(Br)cc23)cc1 | -108.0 | -17.2 | 21.1* | 4.7 | 1.6 | -4.2
COc1ccc(NC2CCCN(C(=O)CCCn3cncn3)C2)cc1OC (stereo not given) | 3.8 | 24.8 | -0.7 | 2.9 | . | .
c1ccc(-c2ccc3ccccc3n2)cc1 | 5.0 | -6.1 | -0.9 | 0.5 | . | .
COc1ccc(CNC(=S)Nc2ccc(S(N)(=O)=O)cc2)cc1 | 2.3 | -9.6 | -0.5 | 6.6 | . | .
O=C1Nc2ccc(Br)cc2C1=C1CCCCC1 | -4.1 | 5.2 | 0.8 | -1.4 | . | .
CCOC(=O)N1CCN(C(=O)/C=C/c2ccc(C(C)(C)C)cc2)CC1 | 4.1 | -7.1 | -0.8 | 1.9 | . | .
SMILES | OPRM1-OPRD1 inv | HTR5A inv ctr | OPRM1-OPRD1 ag | HTR5A ag ctr | MOR-DOR ag conf | HTR5A ag counter
O=C(O)c1cccc(NC2=C(Cl)C(=O)c3ccccc3C2=O)c1 | -143.2 | 2.8 | 21.9* | -1.1 | 7.5 | 2.6
OC(CNCC(c1ccc(Cl)cc1Cl)c1c[nH]c2ccccc12)c1ccccc1 (stereo not given) | -271.1 | -41.7 | 55.4* | 15.1* | -0.3 | 1.0
O=C(NNC(=S)Nc1ccc(Br)cc1)c1ccccc1 | 16.1 | 11.2 | -2.3 | -6.2 | . | .
Cc1ccc(C)c(N2CCN(C(=S)Nc3ccc4nc(N5CCN(C)CC5)cc(C)c4c3)CC2)c1 | -91.3 | -27.5 | 18.3* | 9.3 | 21.6* | 4.3
CN(C)C(CNC(=S)Nc1cccc(Cl)c1)c1cccnc1 (stereo not given) | i | 17.5 | 324.1* | 1.4 | 331.0* | 5.4
COc1cccc(C2N(c3ccccc3)CCN2c2ccccc2)c1OC | 9.2 | -10.8 | -1.8 | 3.8 | . | .
O=C(Nc1nnc(Cc2c[nH]c3ccccc23)s1)c1ccc(Cl)cc1Cl | -20.1 | 7.9 | 3.9 | 7.3 | . | .
COc1ccc(C2Nc3ccccc3C(=O)N2Cc2ccco2)cc1COc1ccc(F)cc1 (stereo not given) | -204.8 | -19.6 | 37.7* | -0.3 | 26.0* | -0.6
O=C(COc1ccc2ccccc2c1)Nc1ccc(Br)cc1C(=O)O | 7.0 | -7.2 | -1.2 | 1.9 | . | .
C/C(=N/Nc1ccnc2cc(Cl)ccc12)c1ccc(N)cc1 | -115.5 | -11.3 | 20.5* | -1.6 | 41.5* | 3.5
O=C(CSc1ccc(Cl)cc1)Nc1ccc(-c2nc3ccccc3[nH]2)cc1 | -144.2 | 4.1 | 32.1* | 12.6* | 171.3* | 6.2
O=c1[nH]cnc(O)c1C(c1ccc(Br)cc1)c1c(O)nc[nH]c1=O | 10.0 | 16.6 | -1.9 | 5.6 | . | .
Cc1ccccc1NC(=O)C(=O)c1cn(C)c2ccccc12 | -115.8 | -8.3 | 23.9* | 2.6 | 0.6 | -1.4
O=C(Nc1cccc(-c2nc3ccccc3[nH]2)c1)c1cccc(NC(=O)c2ccco2)c1 | -458.6 | 12.6 | 88.2* | 7.2 | -2.0 | -0.9
COc1cc(/C=N/NC(N)=S)ccc1OCC(=O)Nc1ccc(C)c(C)c1 | -125.0 | 7.2 | 22.2* | -2.8 | 10.2 | 0.0
COc1ccccc1N1CCN(C(=O)c2noc(C)c2[N+](=O)[O-])CC1 | 6.2 | 8.4 | -1.2 | 9.2 | . | .
O=C1NC(c2ccccc2)=C(c2ccc3ccccc3n2)C(c2ccccc2)N1 (stereo not given) | -1.7 | 2.5 | 0.2 | -0.9 | . | .
Cc1ccc(CNC(=O)COC(=O)c2cc(=O)[nH]c3ccccc23)cc1 | 15.7 | -1.8 | -4.2 | -1.2 | . | .
CCN1CCN(c2ccc(N3CCN(S(=O)(=O)c4ccc(C)c([N+](=O)[O-])c4)CC3)nn2)CC1 | 15.4 | 7.5 | -2.4 | -2.7 | . | .

Compound activity from PubChem BioAssay.
